From ChEMBL document CHEMBL3433997, “St. Jude Leishmania screening dataset” (2016) come the findings set out here.

For the experiment, the target named is Solute carrier family 2, facilitated glucose transporter member 1 (Homo sapiens) (UniProt P11166). Put plainly: ST_JUDE_LEISH: Cytotoxicity at 2uM final concentration against transgenic Leishmania Mexicana promastigotes LmGLUT1 that are glucose transport deficient and complemented with the human glucose transporter GLUT1. Activity is measured by DNA content using SYBR green in vitro. Type of experiment: functional.
Chain of Solute carrier family 2, facilitated glucose transporter member 1 (Homo sapiens) (P11166 whole entry): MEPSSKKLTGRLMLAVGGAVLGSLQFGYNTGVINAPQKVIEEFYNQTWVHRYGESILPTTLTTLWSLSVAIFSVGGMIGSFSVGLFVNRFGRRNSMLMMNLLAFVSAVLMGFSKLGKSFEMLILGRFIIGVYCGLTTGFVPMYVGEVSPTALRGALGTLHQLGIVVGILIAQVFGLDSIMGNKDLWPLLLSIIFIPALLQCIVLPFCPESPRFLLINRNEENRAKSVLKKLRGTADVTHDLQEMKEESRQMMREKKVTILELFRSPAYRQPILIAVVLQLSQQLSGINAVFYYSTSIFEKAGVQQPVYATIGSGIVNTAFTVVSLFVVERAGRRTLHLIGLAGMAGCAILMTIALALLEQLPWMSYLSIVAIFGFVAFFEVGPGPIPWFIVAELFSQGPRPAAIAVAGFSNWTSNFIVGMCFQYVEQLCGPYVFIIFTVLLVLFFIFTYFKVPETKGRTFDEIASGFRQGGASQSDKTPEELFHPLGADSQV
`O=C(/C=C/c1ccc(Cl)c(Cl)c1)NC1CCN(CCNC(=O)c2cccc(Cl)c2)CC1`: the inhibition came out at 4.41%.

In the case of `CCNc1cc(C(=O)N[C@@H](Cc2ccccc2)[C@H](O)CNCc2cccc(OC)c2C)cc(N2CCCCS2(=O)=O)c1`, the inhibition came to 1.82%. In the case of `CCCNCc1ccc(-c2ccc(CN(CCOC)C(=O)c3ccco3)cc2)nc1` it was 0.5%; in that of `CCc1cc(-c2onc(C(F)(F)F)c2-c2ccccc2)c(O)cc1OC`, 3.95%. For `O=C(NCc1cccc(Cl)c1)c1ccc(CNC2CCN(Cc3ccccc3)CC2)cc1` the value was -1.21%; for `O=C(CNCC1CCCCC1)Nc1cc(C(F)(F)F)ccc1Cl`, 1.93%. For `O=C(N[C@H]1CCN(Cc2ccc(OC3CCN(Cc4ccccc4)CC3)cc2)C1)c1ccc(Cl)c(Cl)c1` the value was -0.36%; for `Cc1ccc(N)cc1-c1nc(NC2CC(C)(C)NC(C)(C)C2)nc2c1ccc(=O)n2-c1c(F)cccc1F`, 0.73%; for `Cc1cc2ccc(-c3cccc(CN)c3)cc2nc1N`, 0.93%. On to `Nc1nccc2ccc(-c3cccc4ncccc34)cc12`, for which the inhibition came to 1.74%.

Consider `CCC1CN2CCc3c([nH]c4ccccc34)C2CC1CC1=NCCc2c1[nH]c1ccccc21` (stereo unspecified), for which the inhibition came out at 1.78%. Turning to `OC(CNCc1cccc(Oc2ccc(Cl)cc2)c1)c1cccc(C(F)(F)F)c1` (stereo unspecified), the inhibition came out at 1.7%. Take `Cc1cc(N[C@@H](CC(C)C)C(=O)NCCOc2ccccc2)nc(NCCOc2ccccc2)n1`: the inhibition was determined as 3.79%. For `Nc1c2c(nc3ccc(C(=O)Nc4cc(I)c(O)c(I)c4)cc13)CCCC2`, the inhibition turned out to be 1.22%.

In the case of `O=C(N[C@H]1CCN(Cc2ccc(OCCCN3CCCCC3)cc2)C1)c1ccc(Cl)c(Cl)c1`, the inhibition is 2.14%.

For the compound `OC(CNCCCc1ccccc1)c1cc(OCc2ccccc2)cc(OCc2ccccc2)c1` (stereo unspecified), the inhibition was 6.81%.
